# Test results from the supplement of paper PMC8773631.
# Structures can show the parent of a compound that is named as a salt. ± gives the uncertainty stated by the source.
# System: NCC-MFS5-C1
# Assay: cell viability relative to DMSO control; higher = less growth inhibition
# Settings: 10 µM; treatment time: 3 days
# Procedure: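 NCC-MFS5-C1 myxofibrosarcoma cells (1x10^4 per well, 384-well) were treated on day 2 with 10 µM of each drug. On day 5, viability was read by CCK-8 absorbance at 450 nm and normalised to the DMSO control (%), n = 2.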
row,SMILES,cell viability
1,Cc1c2oc3c(C)ccc(C(=O)N[C@@H]4C(=O)N[C@H](C(C)C)C(=O)N5CCC[C@H]5C(=O)N(C)CC(=O)N(C)[C@@H](C(C)C)C(=O)O[C@@H]4C)c3nc-2c(C(=O)N[C@@H]2C(=O)N[C@H](C(C)C)C(=O)N3CCC[C@H]3C(=O)N(C)CC(=O)N(C)[C@@H](C(C)C)C(=O)O[C@@H]2C)c(N)c1=O [Actinomycin D],40.2 ± 2.1%
2,C#Cc1cccc(Nc2ncnc3cc(OCCOC)c(OCCO)cc23)c1,92.2 ± 1.8%
3,COc1c2occc2cc2ccc(=O)oc12 [Methoxsalen],116 ± 22%
4,N#Cc1ccc(C(c2ccc(C#N)cc2)n2cncn2)cc1 [Letrozole],92.3 ± 6.4%
5,CCOc1cc(C(C)(C)C)ccc1C1=N[C@@](C)(c2ccc(Cl)cc2)[C@@](C)(c2ccc(Cl)cc2)N1C(=O)N1CCN(CCCS(C)(=O)=O)CC1,96 ± 5.5%
6,CCN1CCN(c2ccc(Nc3cc(N(C)C(=O)Nc4c(Cl)c(OC)cc(OC)c4Cl)ncn3)cc2)CC1,59.8 ± 5.6%
7,COc1ccc(C2=N[C@@H](c3ccc(Cl)cc3)[C@@H](c3ccc(Cl)cc3)N2C(=O)N2CCNC(=O)C2)c(OC(C)C)c1 [Nutlin-3],88.6 ± 1.8%
8,CCCCNC(=O)NS(=O)(=O)c1ccc(C)cc1 [Tolbutamide],82.5 ± 3.6%
9,Nc1ncn([C@@H]2O[C@H](CO)[C@@H](O)[C@H]2O)c(=O)n1 [Azacitidine],104 ± 13%
10,S=C(NCc1ccc2c(c1)OCO2)N1CCN(c2ncnc3c2oc2ccccc23)CC1 [Amuvatinib (MP-470)],86.1 ± 9%
11,NCC(=O)CCC(=O)O [5-Aminolevulinic acid HCl],85.7 ± 2.2%
12,Fc1ccc(C(c2ccc(F)cc2)N2CCN(C/C=C/c3ccccc3)CC2)cc1 [Flunarizine 2HCl],114 ± 12%
13,CNC(=O)c1cc(Oc2ccc(NC(=O)Nc3ccc(Cl)c(C(F)(F)F)c3)c(F)c2)ccn1 [Regorafenib (BAY 73-4506)],85.6 ± 6.8%
14,CCCCCOC(=O)Nc1nc(=O)n([C@@H]2O[C@H](C)[C@@H](O)[C@H]2O)cc1F [Capecitabine],72.9 ± 5.9%
15,N=C(N)NC(=N)N1CCOCC1 [Moroxydine HCl],91.2 ± 3.7%
16,"Cc1[nH]c(/C=C2\C(=O)Nc3ccccc32)c(C)c1CCC(=O)O [Orantinib (TSU-68, SU6668)]",80.2 ± 1.5%
17,CN(C)c1nc(N(C)C)nc(N(C)C)n1 [Altretamine],103 ± 3.1%
18,CNC(=O)c1ccccc1Sc1ccc2c(/C=C/c3ccccn3)n[nH]c2c1 [Axitinib],79.1 ± 4.4%

row,SMILES,cell viability
1,CO[C@@]12[C@H](COC(N)=O)C3=C(C(=O)C(C)=C(N)C3=O)N1C[C@@H]1N[C@@H]12 [Mitomycin C],41.7 ± 3.7%
2,COc1cc2nccc(Oc3ccc(NC(=O)C4(C(=O)Nc5ccc(F)cc5)CC4)cc3)c2cc1OC [Cabozantinib malate (XL184)],67.2 ± 21%
3,"C=CC(=O)Nc1cccc(Nc2nc(Nc3ccc(N4CCN(C(C)=O)CC4)cc3OC)ncc2C(F)(F)F)c1 [Rociletinib (CO-1686, AVL-301)]",54.97 ± 0.41%
4,FC(F)(F)c1ccc(/C=C/c2nc(COc3ccc(CCCCn4ccnn4)cc3)co2)cc1 [Mubritinib (TAK 165)],96 ± 3.5%
5,CS(=O)(=O)OCCCCOS(C)(=O)=O [Busulfan],83.3%
6,CCC(C)n1ncn(-c2ccc(N3CCN(c4ccc(OCC5COC(Cn6cncn6)(c6ccc(Cl)cc6Cl)O5)cc4)CC3)cc2)c1=O (stereo not given) [Itraconazole],77.7 ± 15%
7,CCc1c2c(nc3ccc(OC(=O)N4CCC(N5CCCCC5)CC4)cc13)-c1cc3c(c(=O)n1C2)COC(=O)[C@]3(O)CC [Irinotecan HCl Trihydrate],64.1 ± 2.3%
8,O=c1c(-c2ccc(O)cc2)coc2cc(O)cc(O)c12 [Genistein],81.4 ± 10%
9,N#CC1(c2ccc(NC(=O)c3cccnc3NCc3ccncc3)cc2)CCCC1 [Apatinib],80.9 ± 2%
10,CS(=O)(=O)CCNCc1ccc(-c2ccc3ncnc(Nc4ccc(OCc5cccc(F)c5)c(Cl)c4)c3c2)o1,77.3 ± 25%
11,CO[C@H]1C[C@@H]2CC[C@@H](C)[C@@](O)(O2)C(=O)C(=O)N2CCCC[C@H]2C(=O)O[C@H]([C@H](C)C[C@@H]2CC[C@@H](OC(=O)C(C)(CO)CO)[C@H](OC)C2)CC(=O)[C@H](C)/C=C(\C)[C@@H](O)[C@@H](OC)C(=O)[C@H](C)C[C@H](C)/C=C/C=C/C=C/1C,52.2 ± 7.9%
12,Nc1nc2[nH]cnc2c(=S)[nH]1 [Thioguanine],90.3 ± 0.61%
13,FC(F)(F)c1ccc(CNc2ccc(Cc3c[nH]c4ncc(Cl)cc34)cn2)cn1 [Pexidartinib (PLX3397)],72.5 ± 5.8%
14,O=C(O)C(=O)O.[NH-][C@@H]1CCCC[C@H]1[NH-].[Pt+2] [Oxaliplatin],72.7 ± 2.5%
15,CNC(=O)c1ccc(N2C(=S)N(c3ccc(C#N)c(C(F)(F)F)c3)C(=O)C2(C)C)cc1F [Enzalutamide (MDV3100)],80.3 ± 7.7%
16,Cc1nc(Nc2ncc(C(=O)Nc3c(C)cccc3Cl)s2)cc(N2CCN(CCO)CC2)n1 [Dasatinib],55.3 ± 5.5%
17,COc1cc2c(cc1O)CC[C@@H]1[C@@H]2CC[C@]2(C)[C@@H](O)CC[C@@H]12 [2-Methoxyestradiol (2-MeOE2)],57.5 ± 7.6%
